Where “and” joins values, the source holds several entries; their conditions need not be identical. Equal values may be shown once. About 79,000 compounds went through this panel and 15% of them were active in at least one assay; those are over-represented in the sample as a whole. Where a structure was tested more than once in an assay, its records may differ in their call. Calls of active or inactive are those of the source. Cut-off read from the data, not from the text of the source: active = growth inhibition above about 70%; inactive = the rest.
Legend:
[1] = NCI Yeast Anticancer Drug Screen. Data for the rad50 strain (AID 155);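 note: 0% = growth of vehicle-only cultures of the same strain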; settings: S. cerevisiae rad50 strain growth inhibition, stronger effect = higher value
How it was run: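 Vehicle-treated cultures provide the reference for the growth inhibition reported for compound-exposed, repair-deficient yeast.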

[2] = NCI Yeast Anticancer Drug Screen. Data for the mec2-1 strain (AID 157); settings: S. cerevisiae mec2-1 strain, stronger effect = higher value
How it was run: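 Vehicle-treated cultures served as reference for growth inhibition of compound-exposed mec2-1 yeast.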

[3] = NCI Yeast Anticancer Drug Screen. Data for the sgs1 mgt1 strain (AID 161);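 note: 0% = growth of cultures given vehicle only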; settings: S. cerevisiae sgs1 mgt1 strain, stronger effect = higher value
How it was run: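 Mutant yeast exposed to compound; growth scored against vehicle-only wells.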

[4] = NCI Yeast Anticancer Drug Screen. Data for the cln2 rad14 strain (AID 165);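 note: 0% = growth equal to vehicle treated cultures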; settings: S. cerevisiae cln2 rad14 strain, stronger effect = higher value
How it was run: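 Each compound was tested on cln2 rad14 yeast. Inhibition of growth was calculated against vehicle-exposed controls.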

[5] = NCI Yeast Anticancer Drug Screen. Data for the bub3 strain (AID 167); settings: S. cerevisiae bub3 mutant strain, stronger effect = higher value
How it was run: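 Mutant yeast screening strain plus compound; vehicle-treated cultures serve as the 0% inhibition reference.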

[6] = NCI Yeast Anticancer Drug Screen. Data for the mlh1 rad18 strain (AID 175); settings: S. cerevisiae mlh1 rad18 strain growth inhibition, stronger effect = higher value
How it was run: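 Vehicle-treated cultures served as the reference for growth inhibition in a yeast strain carrying DNA damage repair alterations exposed to each compound.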

[7] = at 5.0 µM (retest, dose inferred, filed as 0.5)
[8] = at 50.0 µM (retest, dose inferred, filed as 5.0)

Compound | growth inhibition [1, 7] | growth inhibition [1, 8] | growth inhibition ([1]; at 50.0 µM) | growth inhibition [2, 7] | growth inhibition [2, 8] | growth inhibition ([2]; at 50.0 µM) | growth inhibition [3, 7] | growth inhibition [3, 8] | growth inhibition ([3]; at 50.0 µM) | growth inhibition [4, 7] | growth inhibition [4, 8] | growth inhibition ([4]; at 50.0 µM) | growth inhibition [5, 7] | growth inhibition [5, 8] | growth inhibition ([5]; at 50.0 µM) | growth inhibition [6, 7] | growth inhibition [6, 8] | growth inhibition ([6]; at 50.0 µM)
C[C@@H](O)[C@H]1CC[C@H]2[C@@H]3CCC4=C/C(=N/O)CC[C@]4(C)[C@H]3CC[C@]12C | 36% (inactive) | 51% (inactive) | 7.4% (inactive) | 15% (inactive) | 20% (inactive) | 22.2% (inactive) | 44% (inactive) | -34% (inactive) | 36.1% (inactive) | 16% (inactive) | 78% (active) | -0.05% (inactive) | -2% (inactive) | 61% (inactive) | 80.8% (active) | 54% (inactive) | 68% (inactive) | 36.1% (inactive)
COC(=O)C(=O)C(C(=O)C(c1ccccc1)c1ccccc1)c1nc2n(c1O)/C(=N/C(=O)Nc1ccc(Cl)cc1)N=N2 (configuration not stated) | 0% (inactive) | 41% (inactive) | 76.6% (active) | 6% (inactive) | 58% (inactive) | 87.2% (active) | 6% (inactive) | 80% (active) | 85.7% (active) | -11% (inactive) | 30% (inactive) | 56.3% (inactive) | -1% (inactive) | 35% (inactive) | 41.2% (inactive) | -3% (inactive) | 41% (inactive) | 78.5% (active)
Cc1c(Cl)cccc1NC(=O)CC1Sc2ccccc2NC1=O (configuration not stated) | 23% (inactive) | 83% (active) | -1.35% (inactive) and 51.1% (inactive) | -7% (inactive) | 52% (inactive) | -6.7% (inactive) and 44.2% (inactive) | 2% (inactive) | 38% (inactive) | -22.2% (inactive) and 55% (inactive) | 8% (inactive) | 49% (inactive) | -1.1% (inactive) and 27.8% (inactive) | 4% (inactive) | 83% (active) | 1.6% (inactive) and 49.8% (inactive) | -1% (inactive) | 77% (active) | 6.5% (inactive) and 83% (active)
CC(=O)Oc1cccc2cccnc12 | 99% (active) | 99% (active) | 99.2% (active) | 91% (active) | 100% (active) | 99.3% (active) | 98% (active) | 100% (active) | 89.2% (active) | 88% (active) | 99% (active) | 98.8% (active) | 98% (active) | 100% (active) | 99.2% (active) | 96% (active) | 99% (active) | 98.1% (active)
c1ccc(N=c2cnc3c(ccc4ccccc43)o2)cc1 | 97% (active) | 93% (active) | 93.5% (active) | 97% (active) | 96% (active) | 95.5% (active) | 96% (active) | 95% (active) | 94.2% (active) | 99% (active) | 98% (active) | 98.6% (active) | 64% (inactive) | 84% (active) | 79.2% (active) | 97% (active) | 96% (active) | 96.8% (active)
Nc1cc(F)c2c(c1)Cc1ccccc1-2 | 1% (inactive) | 95% (active) | 84.3% (active) | -3% (inactive) | 60% (inactive) | 39.2% (inactive) | -6% (inactive) | 84% (active) | 82.7% (active) | 8% (inactive) | 32% (inactive) | 23.7% (inactive) | 9% (inactive) | 92% (active) | 71% (active) | 12% (inactive) | 97% (active) | 58.1% (inactive)
CC(=O)OC1CC2C(C)(C)C(=O)C=C[C@]2(C)C2CCC3(C)C(=CC(=O)C3c3ccoc3)[C@]12C (some centres not stated) | -4% (inactive) | 40% (inactive) | 65.4% (inactive) | -8% (inactive) | 38% (inactive) | 65.3% (inactive) | -1% (inactive) | 86% (active) | 87% (active) | 19% (inactive) | 52% (inactive) | 18.7% (inactive) | 7% (inactive) | 58% (inactive) | 56.9% (inactive) | -1% (inactive) | 52% (inactive) | 56.4% (inactive)
NNc1nc2ccccc2s1 | 14% (inactive) | 34% (inactive) | 1.3% (inactive) and 47.8% (inactive) | 10% (inactive) | 32% (inactive) | -37% (inactive) and 42.6% (inactive) | 2% (inactive) | 38% (inactive) | 4.4% (inactive) and 72.5% (active) | 8% (inactive) | 3% (inactive) | 0.55% (inactive) and 8.6% (inactive) | 19% (inactive) | 45% (inactive) | 9.15% (inactive) and 89.6% (active) | 37% (inactive) | 64% (inactive) | -7.35% (inactive) and 88.2% (active)
Oc1c(Cl)cc(Cl)cc1Cc1cc(Cl)cc(Cl)c1O | 93% (active) and 80% (active) | 98% (active) | 98.2% (active) and 99% (active) | 86% (active) and 85% (active) | 99% (active) | 98.8% (active) and 99.2% (active) | 92% (active) and 85% (active) | 98% (active) | 98.1% (active) and 99.4% (active) | 97% (active) and 84% (active) | 99% (active) and 98% (active) | 99% (active) | 88% (active) and 74% (active) | 98% (active) | 98.4% (active) and 99.3% (active) | 94% (active) and 89% (active) | 98% (active) | 98.5% (active) and 99.2% (active)
O=C1OC(CN2CCOCC2)CN1/N=C/c1ccc([N+](=O)[O-])o1 (configuration not stated) | 6% (inactive) | 50% (inactive) | 65.8% (inactive) and -2.7% (inactive) | 8% (inactive) | 41% (inactive) | 26.6% (inactive) and 14.2% (inactive) | 18% (inactive) | 80% (active) | 86% (active) and 69.8% (inactive) | 1% (inactive) | 51% (inactive) | 38.3% (inactive) and -8.55% (inactive) | -4% (inactive) | 9% (inactive) | 36.6% (inactive) and 0.1% (inactive) | 13% (inactive) | 76% (active) | 75.7% (active) and 34.3% (inactive)
CC(=O)Oc1ccc2c(c1)Oc1cc(OC(C)=O)ccc1C21OC(=O)c2ccccc21 | 5% (inactive) | 5% (inactive) | 16.8% (inactive) and 98.2% (active) | -3% (inactive) | 53% (inactive) | 19.5% (inactive) and 99.5% (active) | 3% (inactive) | 36% (inactive) | 30.9% (inactive) and 96.8% (active) | 3% (inactive) | 54% (inactive) | 14.2% (inactive) and -25.1% (inactive) | -1% (inactive) | 27% (inactive) | 18.6% (inactive) and 99.5% (active) | 14% (inactive) | 24% (inactive) | 24.8% (inactive) and 98.7% (active)
Clc1cc(Cl)c(Cl)nn1 | 13% (inactive) | 83% (active) | 59.6% (inactive) and 86% (active) | 3% (inactive) | 38% (inactive) | 2.1% (inactive) and 44.9% (inactive) | -1% (inactive) | 24% (inactive) | 3.1% (inactive) and 15.5% (inactive) | -8% (inactive) | 25% (inactive) | -7.45% (inactive) and 16.4% (inactive) | 6% (inactive) | 48% (inactive) | 18.6% (inactive) and 60.8% (inactive) | 1% (inactive) | 45% (inactive) | 15.8% (inactive) and 25% (inactive)
CC(=O)OCC1OC(n2c(=S)n(-c3ccccc3)c(=O)c3ccccc32)C(OC(C)=O)C(OC(C)=O)C1OC(C)=O (configuration not stated) | 27% (inactive) | 27% (inactive) | 8.65% (inactive) and -2.35% (inactive) | 14% (inactive) | 14% (inactive) | -27.1% (inactive) and 5.4% (inactive) | 11% (inactive) | 11% (inactive) | 6.3% (inactive) and -28.1% (inactive) | 17% (inactive) | 17% (inactive) | 9.15% (inactive) and -3.95% (inactive) | 6% (inactive) | 6% (inactive) | 58.9% (inactive) and -30.1% (inactive) | 7% (inactive) | 7% (inactive) | 12.2% (inactive) and -0.5% (inactive)
NC(=O)SCC(=O)NNc1ccccc1 | 16% (inactive) | 54% (inactive) | 48.1% (inactive) and 88.1% (active) | 1% (inactive) | 40% (inactive) | 13.3% (inactive) and 39.9% (inactive) | 5% (inactive) | 41% (inactive) | 87.8% (active) | 11% (inactive) | 60% (inactive) | 82.2% (active) | 13% (inactive) | 88% (active) | 86% (active) | 14% (inactive) | 81% (active) | 51.5% (inactive) and 88.9% (active)

Reference: PubChem BioAssay (NCI)
